The whole screen tested about 2,000 compounds, of which about 250 (12%) were called active. What follows is part of a selection rich in actives, with near analogues and random picks from the rest. Values without a mark were called inactive. Rule as the data show it: active = hERG blockade below about -20% or above about 20%; inactive = in between.

The test deals with Voltage-gated inwardly rectifying potassium channel KCNH2 (Homo sapiens) (UniProt Q12809). In words: modulators of KCNH2 ion channel function, cellular (AID 376).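 Also: 0% = buffer alone and 100% = reference blocker.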 The note with it: hERG-expressing cells, channel activity single-concentration screen; concentration not given here.
Chain of Voltage-gated inwardly rectifying potassium channel KCNH2 (Homo sapiens) (Q12809 whole entry, looked up): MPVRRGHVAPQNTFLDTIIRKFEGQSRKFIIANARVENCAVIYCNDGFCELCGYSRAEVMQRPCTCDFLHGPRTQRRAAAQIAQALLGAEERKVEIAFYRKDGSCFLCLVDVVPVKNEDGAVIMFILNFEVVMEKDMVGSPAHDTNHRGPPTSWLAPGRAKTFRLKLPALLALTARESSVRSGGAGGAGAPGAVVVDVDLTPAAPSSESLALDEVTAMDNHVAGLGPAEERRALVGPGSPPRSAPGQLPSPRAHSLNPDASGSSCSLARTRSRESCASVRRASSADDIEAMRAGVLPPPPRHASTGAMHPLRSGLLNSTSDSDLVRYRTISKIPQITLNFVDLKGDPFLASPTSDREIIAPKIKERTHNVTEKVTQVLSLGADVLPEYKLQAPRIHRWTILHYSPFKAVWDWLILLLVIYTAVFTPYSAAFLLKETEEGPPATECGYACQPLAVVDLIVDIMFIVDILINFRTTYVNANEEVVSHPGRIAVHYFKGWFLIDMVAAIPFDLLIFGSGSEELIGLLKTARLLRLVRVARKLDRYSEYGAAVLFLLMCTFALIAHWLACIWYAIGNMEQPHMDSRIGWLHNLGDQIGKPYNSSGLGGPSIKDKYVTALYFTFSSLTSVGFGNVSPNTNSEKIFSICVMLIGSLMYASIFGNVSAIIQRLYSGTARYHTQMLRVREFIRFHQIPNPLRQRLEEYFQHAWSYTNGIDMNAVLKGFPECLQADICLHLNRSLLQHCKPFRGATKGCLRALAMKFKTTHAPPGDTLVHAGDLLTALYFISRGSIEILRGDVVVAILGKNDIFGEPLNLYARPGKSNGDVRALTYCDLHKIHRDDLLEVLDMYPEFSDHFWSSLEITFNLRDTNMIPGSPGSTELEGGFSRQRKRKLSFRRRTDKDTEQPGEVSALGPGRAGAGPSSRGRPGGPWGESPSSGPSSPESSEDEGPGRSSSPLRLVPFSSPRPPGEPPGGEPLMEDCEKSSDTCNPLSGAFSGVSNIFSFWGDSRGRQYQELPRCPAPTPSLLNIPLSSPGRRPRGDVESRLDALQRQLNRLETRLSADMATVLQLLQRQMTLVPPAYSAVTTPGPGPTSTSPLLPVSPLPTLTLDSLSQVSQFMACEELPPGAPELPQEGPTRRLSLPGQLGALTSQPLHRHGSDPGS
For `Nc1ncnc2c1ncn2C1OC(C(=O)OCCO)C(O)C1O` (centres undefined), the hERG blockade is 1.37%. Turning to `Cc1ccc(CN2CCN(Cc3ccc(C)o3)C(C)C2)o1` (centres undefined), the hERG blockade is 0.417%.

Take `O=C(O)C1C2CCC(O2)C1C(=O)NCc1cccnc1` (centres undefined): the hERG blockade is -25.3% (active). As for `O=C(Nc1c[nH]c(=O)[nH]c1=O)Oc1ccccc1`, the figure is -11%; as for `NS(=O)(=O)c1ccc(NCc2cnc3ccccc3c2)cc1`, -4.82%; as for `O=C(O)C(Br)C(Br)c1ccccc1[N+](=O)[O-]` (centres undefined), -1.11%. As for `CC(C)C1OC(C=Cc2ccccc2)OCC1(C)C` (centres undefined), the figure is 10.1%; as for `O=S(=O)(c1ccc(Br)cc1)N1CCN(S(=O)(=O)c2ccc(Br)cc2)CC1`, 11.5%. The value for `Cn1c(N)c(N=Nc2ccc(S(N)(=O)=O)cc2)c(=O)n(C)c1=O` was 31.1% (active); that for `NC(CC(=O)Nc1cc(C(F)(F)F)ccc1Cl)=NO` was 15.2%; that for `O=C(O)C1C2CCC(O2)C1C(=O)Nc1cccc2cccnc12` (centres undefined) was -5.21%. With `C=C(Br)CN(C)CC(=C)Br`, the hERG blockade was -27.2% (active). As for `Cc1ccc(C(C#N)=Cc2cccc([N+](=O)[O-])c2)cc1`, the figure is 11.7%; as for `N#CNC(N)=Nc1ccc(Cl)cc1`, -2.36%. The value for `C1CCN(CCC2CCCCN2)CC1` (centres undefined) was -0.957%; that for `O=[N+]([O-])c1ccc(C(Nc2ccccc2)c2ccc3cccnc3c2O)cc1` (centres undefined) was 11.2%; that for `O=C(O)COc1c(Cl)cc(Cl)c2cccnc12` was -8.13%. As for `CC(=O)OC1CCC2(C)C(=CCC3C2CCC2(C)C3CC3OC4(CCC(C)CN4)C(C)C32)C1` (centres undefined), the figure is -9.31%; as for `NC(CSCc1ccc(I)cc1)C(=O)O` (centres undefined), 8.02%. As for `O=C(O)CSC1=NCCN1`, the hERG blockade is -1.36%.

As to `O=C(O)CC(Cc1ccccc1)C(=O)O` (centres undefined), the hERG blockade is 6.37%. As for `O=C1c2ccccc2C(=O)c2c1ccc(C(=O)O)c2-c1ccc2ccccc2c1`, the figure is 66.5% (active); as for `C=CCSc1nc2ccccc2c(=O)n1Cc1ccco1`, 3.62%. As for `NC(=O)C1CCCNC1` (centres undefined), the figure is -2.06%; as for `COC1C=COC2(C)Oc3c(C)c(O)c4c(O)c(cc(O)c4c3C2=O)NC(=O)C(C)=CC=CC(C)C(O)C(C)C(O)C(C)C(OC(C)=O)C1C` (centres undefined), 8.1%. The value for `CN(C)Cc1ccc(-c2cc3onc(-c4ccccc4)c3c(=O)n2C)cc1` was 10.3%; that for `Oc1c(Cl)cc(C(c2cc(Cl)c(O)c(Cl)c2)C(c2cc(Cl)c(O)c(Cl)c2)c2cc(Cl)c(O)c(Cl)c2)cc1Cl` was 25.7% (active). Consider `CC(CN(C)C)C(O)(c1ccccc1)c1ccccc1` (centres undefined), for which the hERG blockade was 7.73%.

On to `S=c1nc(-c2nc(=S)[nH]c3c2CCCCCCCCCC3)c2c([nH]1)CCCCCCCCCC2`, for which the hERG blockade was 0.0358%.

(Values after PubChem BioAssay AID376 (PDSP, 2006).)
